Data published in the supplement of paper PMC7765376.
Counter-ions that a name gives are not always drawn. Over roughly 1,500 compounds, “Excess HSA synergy score (sum over dose matrix of excess over highest single agent)” has its median near 43; the lowest 2% begin near -900. For the sample, the lowest values were picked, then their nearest neighbours and some compounds at random.

System: PEO-1
Assay: Excess HSA synergy score (sum over dose matrix of excess over highest single agent) (score (summed % response)); higher = less synergy / more antagonism (negative = synergy)
Settings: 72 h, read-out: viability/apoptosis luminescence (CellTiter-Glo or Caspase3-Glo / not stated per table)
[1] = matrix design: 6x6, 5-fold dilutions (primary screen)
[2] = matrix design: 10x10, 9-step dilutions (confirmatory)

CC(=O)NCC(=O)N1[C@@H]2CC[C@H]1c1ccc(Nc3ncc(C(F)(F)F)c(NC4CCC4)n3)cc12 + CC[C@H](NC(=O)[C@H](C)NC)C(=O)N1C[C@@H](O)C[C@H]1Cc1c(-c2[nH]c3cc(F)ccc3c2C[C@@H]2C[C@H](O)CN2C(=O)[C@H](CC)NC(=O)[C@H](C)NC)[nH]c2cc(F)ccc12 [Birinapant]
Excess HSA synergy score [1]: -154

Nc1ccn([C@@H]2O[C@H](CO)[C@@H](O)[C@H]2O)c(=O)n1 [Cytidine] + CC[C@H](NC(=O)[C@H](C)NC)C(=O)N1C[C@@H](O)C[C@H]1Cc1c(-c2[nH]c3cc(F)ccc3c2C[C@@H]2C[C@H](O)CN2C(=O)[C@H](CC)NC(=O)[C@H](C)NC)[nH]c2cc(F)ccc12 [Birinapant]
Excess HSA synergy score [1]: 170

Nc1ccccc1NC(=O)c1ccc(CNC(=O)OCc2cccnc2)cc1 [Entinostat] + CC[C@H](NC(=O)[C@H](C)NC)C(=O)N1C[C@@H](O)C[C@H]1Cc1c(-c2[nH]c3cc(F)ccc3c2C[C@@H]2C[C@H](O)CN2C(=O)[C@H](CC)NC(=O)[C@H](C)NC)[nH]c2cc(F)ccc12 [Birinapant]
Excess HSA synergy score [1]: -296

O=C(/C=C/c1ccc(CN(CCO)CCc2c[nH]c3ccccc23)cc1)NO [Dacinostat] + CC[C@H](NC(=O)[C@H](C)NC)C(=O)N1C[C@@H](O)C[C@H]1Cc1c(-c2[nH]c3cc(F)ccc3c2C[C@@H]2C[C@H](O)CN2C(=O)[C@H](CC)NC(=O)[C@H](C)NC)[nH]c2cc(F)ccc12 [Birinapant]
Excess HSA synergy score [1]: -67.4

CCCCCCCCc1ccc(CCC(N)(CO)CO)cc1 [Fingolimod hydrochloride] + CC[C@H](NC(=O)[C@H](C)NC)C(=O)N1C[C@@H](O)C[C@H]1Cc1c(-c2[nH]c3cc(F)ccc3c2C[C@@H]2C[C@H](O)CN2C(=O)[C@H](CC)NC(=O)[C@H](C)NC)[nH]c2cc(F)ccc12 [Birinapant]
Excess HSA synergy score [1]: -38.3

CC(/C=C1\SC(=S)N(CC(=O)O)C1=O)=C\c1ccccc1 [Epalrestat] + CC[C@H](NC(=O)[C@H](C)NC)C(=O)N1C[C@@H](O)C[C@H]1Cc1c(-c2[nH]c3cc(F)ccc3c2C[C@@H]2C[C@H](O)CN2C(=O)[C@H](CC)NC(=O)[C@H](C)NC)[nH]c2cc(F)ccc12 [Birinapant]
Excess HSA synergy score [1]: 114

CC(C)N(CC[C@H](c1ccccc1)c1cc(CO)ccc1O)C(C)C + CC[C@H](NC(=O)[C@H](C)NC)C(=O)N1C[C@@H](O)C[C@H]1Cc1c(-c2[nH]c3cc(F)ccc3c2C[C@@H]2C[C@H](O)CN2C(=O)[C@H](CC)NC(=O)[C@H](C)NC)[nH]c2cc(F)ccc12 [Birinapant]
Excess HSA synergy score [1]: 309

Nc1ccn([C@@H]2CS[C@H](CO)O2)c(=O)n1 [Lamivudine] + CC[C@H](NC(=O)[C@H](C)NC)C(=O)N1C[C@@H](O)C[C@H]1Cc1c(-c2[nH]c3cc(F)ccc3c2C[C@@H]2C[C@H](O)CN2C(=O)[C@H](CC)NC(=O)[C@H](C)NC)[nH]c2cc(F)ccc12 [Birinapant]
Excess HSA synergy score [1]: 228

Cc1[nH]c2ccccc2c1CCNCc1ccc(/C=C/C(=O)NO)cc1 [Panobinostat] + CC[C@H](NC(=O)[C@H](C)NC)C(=O)N1C[C@@H](O)C[C@H]1Cc1c(-c2[nH]c3cc(F)ccc3c2C[C@@H]2C[C@H](O)CN2C(=O)[C@H](CC)NC(=O)[C@H](C)NC)[nH]c2cc(F)ccc12 [Birinapant]
Excess HSA synergy score [1]: -159 | Excess HSA synergy score [2]: -1360

Nc1ccn([C@@H]2CO[C@H](CO)O2)c(=O)n1 [Troxacitabine] + CC[C@H](NC(=O)[C@H](C)NC)C(=O)N1C[C@@H](O)C[C@H]1Cc1c(-c2[nH]c3cc(F)ccc3c2C[C@@H]2C[C@H](O)CN2C(=O)[C@H](CC)NC(=O)[C@H](C)NC)[nH]c2cc(F)ccc12 [Birinapant]
Excess HSA synergy score [1]: 152

Cc1ccc(NC(=O)c2ccc(CN3CCN(C)CC3)cc2)cc1Nc1nccc(-c2cccnc2)n1 [Imatinib] + CC[C@H](NC(=O)[C@H](C)NC)C(=O)N1C[C@@H](O)C[C@H]1Cc1c(-c2[nH]c3cc(F)ccc3c2C[C@@H]2C[C@H](O)CN2C(=O)[C@H](CC)NC(=O)[C@H](C)NC)[nH]c2cc(F)ccc12 [Birinapant]
Excess HSA synergy score [1]: -103

Nc1ccccc1NC(=O)c1ccc(CNc2nccc(-c3cccnc3)n2)cc1 [Mocetinostat] + CC[C@H](NC(=O)[C@H](C)NC)C(=O)N1C[C@@H](O)C[C@H]1Cc1c(-c2[nH]c3cc(F)ccc3c2C[C@@H]2C[C@H](O)CN2C(=O)[C@H](CC)NC(=O)[C@H](C)NC)[nH]c2cc(F)ccc12 [Birinapant]
Excess HSA synergy score [1]: -263 | Excess HSA synergy score [2]: -1360

Nc1ccn([C@@H]2O[C@H](CO)[C@@H](O)C2(F)F)c(=O)n1 [Gemcitabine] + CC[C@H](NC(=O)[C@H](C)NC)C(=O)N1C[C@@H](O)C[C@H]1Cc1c(-c2[nH]c3cc(F)ccc3c2C[C@@H]2C[C@H](O)CN2C(=O)[C@H](CC)NC(=O)[C@H](C)NC)[nH]c2cc(F)ccc12 [Birinapant]
Excess HSA synergy score [1]: -59.3 | Excess HSA synergy score [2]: -1130

CCCCN1CCC(CNC(=O)c2c3n(c4ccccc24)CCCO3)CC1 [Piboserod hydrochloride] + CC[C@H](NC(=O)[C@H](C)NC)C(=O)N1C[C@@H](O)C[C@H]1Cc1c(-c2[nH]c3cc(F)ccc3c2C[C@@H]2C[C@H](O)CN2C(=O)[C@H](CC)NC(=O)[C@H](C)NC)[nH]c2cc(F)ccc12 [Birinapant]
Excess HSA synergy score [1]: -0.918

N#CC(=Cc1ccc(O)c(O)c1)C(=O)NCc1ccccc1 [Tyrphostin B42] + CC[C@H](NC(=O)[C@H](C)NC)C(=O)N1C[C@@H](O)C[C@H]1Cc1c(-c2[nH]c3cc(F)ccc3c2C[C@@H]2C[C@H](O)CN2C(=O)[C@H](CC)NC(=O)[C@H](C)NC)[nH]c2cc(F)ccc12 [Birinapant]
Excess HSA synergy score [1]: 83.7

CO/N=C(\C(=O)N[C@@H]1C(=O)N2C(C(=O)O)=C(Cn3ccc(=N)n3CCO)CS[C@H]12)c1csc(N)n1 [Cefoselis sulfate] + CC[C@H](NC(=O)[C@H](C)NC)C(=O)N1C[C@@H](O)C[C@H]1Cc1c(-c2[nH]c3cc(F)ccc3c2C[C@@H]2C[C@H](O)CN2C(=O)[C@H](CC)NC(=O)[C@H](C)NC)[nH]c2cc(F)ccc12 [Birinapant]
Excess HSA synergy score [1]: 200

COc1ccc(-c2cc3c(C)nc(N)nc3n([C@H]3CC[C@H](OCCO)CC3)c2=O)cn1 + CC[C@H](NC(=O)[C@H](C)NC)C(=O)N1C[C@@H](O)C[C@H]1Cc1c(-c2[nH]c3cc(F)ccc3c2C[C@@H]2C[C@H](O)CN2C(=O)[C@H](CC)NC(=O)[C@H](C)NC)[nH]c2cc(F)ccc12 [Birinapant]
Excess HSA synergy score [1]: -32.5

O=C(/C=C/c1cccnc1)NCCCCC1CCN(C(=O)c2ccccc2)CC1 [Daporinad] + CC[C@H](NC(=O)[C@H](C)NC)C(=O)N1C[C@@H](O)C[C@H]1Cc1c(-c2[nH]c3cc(F)ccc3c2C[C@@H]2C[C@H](O)CN2C(=O)[C@H](CC)NC(=O)[C@H](C)NC)[nH]c2cc(F)ccc12 [Birinapant]
Excess HSA synergy score [1]: 312

Nc1ccn([C@@H]2O[C@H](CO)[C@@H](O)[C@@H]2O)c(=O)n1 [Cytarabine] + CC[C@H](NC(=O)[C@H](C)NC)C(=O)N1C[C@@H](O)C[C@H]1Cc1c(-c2[nH]c3cc(F)ccc3c2C[C@@H]2C[C@H](O)CN2C(=O)[C@H](CC)NC(=O)[C@H](C)NC)[nH]c2cc(F)ccc12 [Birinapant]
Excess HSA synergy score [1]: -388 | Excess HSA synergy score [2]: -1320

Nc1ncn([C@@H]2O[C@H](CO)[C@@H](O)[C@H]2O)c(=O)n1 [5-Azacitidine] + CC[C@H](NC(=O)[C@H](C)NC)C(=O)N1C[C@@H](O)C[C@H]1Cc1c(-c2[nH]c3cc(F)ccc3c2C[C@@H]2C[C@H](O)CN2C(=O)[C@H](CC)NC(=O)[C@H](C)NC)[nH]c2cc(F)ccc12 [Birinapant]
Excess HSA synergy score [1]: -38.5

C/C=C/C[C@@H](C)C(=O)[C@H]1C(=O)N[C@@H](C(C)C)C(=O)N(C)CC(=O)N(C)[C@@H](CC(C)C)C(=O)N[C@@H](C(C)C)C(=O)N(C)[C@@H](CC(C)C)C(=O)N[C@@H](C)C(=O)N[C@H](C)C(=O)N(C)[C@@H](CC(C)C)C(=O)N(C)[C@@H](CC(C)C)C(=O)N(C)[C@@H](C(C)C)C(=O)N1C [Valspodar] + CC[C@H](NC(=O)[C@H](C)NC)C(=O)N1C[C@@H](O)C[C@H]1Cc1c(-c2[nH]c3cc(F)ccc3c2C[C@@H]2C[C@H](O)CN2C(=O)[C@H](CC)NC(=O)[C@H](C)NC)[nH]c2cc(F)ccc12 [Birinapant]
Excess HSA synergy score [1]: 173

O=C(/C=C/c1cccc(S(=O)(=O)Nc2ccccc2)c1)NO [Belinostat] + CC[C@H](NC(=O)[C@H](C)NC)C(=O)N1C[C@@H](O)C[C@H]1Cc1c(-c2[nH]c3cc(F)ccc3c2C[C@@H]2C[C@H](O)CN2C(=O)[C@H](CC)NC(=O)[C@H](C)NC)[nH]c2cc(F)ccc12 [Birinapant]
Excess HSA synergy score [1]: -26.7

O=C(c1ccc(F)c(F)c1Nc1ccc(I)cc1F)N1CC(O)([C@@H]2CCCCN2)C1 [Cobimetinib] + CC[C@H](NC(=O)[C@H](C)NC)C(=O)N1C[C@@H](O)C[C@H]1Cc1c(-c2[nH]c3cc(F)ccc3c2C[C@@H]2C[C@H](O)CN2C(=O)[C@H](CC)NC(=O)[C@H](C)NC)[nH]c2cc(F)ccc12 [Birinapant]
Excess HSA synergy score [1]: 148

CC[C@]12C=CCN3CC[C@@]4(c5cc([C@@]6(C(=O)OC)C[C@@H]7C[C@@H](C(C)(F)F)CN(Cc8c6[nH]c6ccccc86)C7)c(OC)cc5N(C)[C@H]4[C@@](O)(C(=O)OC)[C@@H]1OC(C)=O)[C@@H]32 [Vinflunine] + CC[C@H](NC(=O)[C@H](C)NC)C(=O)N1C[C@@H](O)C[C@H]1Cc1c(-c2[nH]c3cc(F)ccc3c2C[C@@H]2C[C@H](O)CN2C(=O)[C@H](CC)NC(=O)[C@H](C)NC)[nH]c2cc(F)ccc12 [Birinapant]
Excess HSA synergy score [1]: -106 | Excess HSA synergy score [2]: -752
